Compounds with a hit are over-represented: about 3.7% of the library has one in this group of screens.
MazEF act – MazEF (E. coli) toxin RNase activation | FAM/BHQ RNA-DNA oligo cleavage fluorescence, 5 h | hit rate 0.32% among 350,000 | activation, % at 20 µM | AID 504720; in the data active = activation above about 50%
Target sequence (P0AE70 whole entry, looked up): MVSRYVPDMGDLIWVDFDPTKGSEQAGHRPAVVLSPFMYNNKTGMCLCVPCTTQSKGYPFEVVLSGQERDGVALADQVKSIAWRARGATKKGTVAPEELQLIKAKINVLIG
Anthrax LF inh2 – blocks Bacillus anthracis lethal factor protease | AID 588501 | P15917 | hit rate 0.12% among 360,000 | multiplex microsphere protease cleavage assay, LF | inhibition, % at 10 µM; note: plate controls were buffer without enzyme for full effect and enzyme alone for no effect
BoNT F protease – blocks Botulinum neurotoxin F light chain protease; Multiplex microsphere protease cleavage assay, flow cytometry; hit rate 0.22% among 360,000; inhibition, % at 10 µM; in the data active = inhibition above about 35%, passing the limit was not always enough; inconclusive = no clear call, values can overlap the other calls; note: plate controls were buffer without enzyme for full effect and enzyme alone for no effect
BoNT-A LC inh2 – blocks Botulinum neurotoxin A light chain protease | multiplex microsphere protease substrate cleavage, flow cytometry | inhibition, % at 10 µM | hit rate 0.17% among 360,000; note: plate controls were buffer without enzyme for full effect and enzyme alone for no effect
Autofluor counter – counter-screen for toxin protease inhibitors: compound fluorescence. AID 624483. hit rate 3.1% among 360,000. fluorescence intensity (concentration not given with the values). compound autofluorescence counterscreen, microsphere flow cytometry; active compounds read high; in the data active = fluorescence intensity above about 16000; inconclusive = no clear call, values can overlap the other calls
Active calls of the source: *; u = inconclusive; x = no result shown. Cut-off read from the data, not from the text of the source, unless noted: active = inhibition above about 30%; inconclusive = no clear call, values can overlap the other calls; inactive = below that.

SMILES	MazEF act	Anthrax LF inh2	BoNT F protease	BoNT-A LC inh2	Autofluor counter
O=C(CSc1ncccc1-c1nc2ccccc2[nH]1)N1CCN(c2ccccc2F)CC1	-3	-4	4	5	17934*
CCCCNC(=O)CCC(=O)N1CCN(C(c2ccccc2)c2ccccc2)CC1	-12	1	-7	0	4340
COc1ccc(/C=C/C(=O)c2ccncc2)c2ccccc12	-5	21	6	45*	2665
CCc1ccc(OCC2Cn3c(nc4c3c(=O)[nH]c(=O)n4C)O2)cc1 (stereo unspecified)	7	-5	u	1	4085
Cc1ccccc1-c1nc2sc(-c3ccccc3)cc2c(=O)o1	-4	-5	7	u	17440*
Cc1ccccc1NC(=O)c1ccc(F)c(S(=O)(=O)N2CCN(c3ccccn3)CC2)c1	2	-3	-4	-4	23271*
CCc1ccc(-c2cc(C)no2)cc1S(=O)(=O)N1CCOc2ccccc21	4	0	-4	0	6490
O=C1c2cccnc2C(=O)N1Cc1ccc(F)cc1	3	-9	3	3	21659*
Cc1ccc(CC(NC(=O)c2ccccc2)C(=O)NC(C)C(=O)O)cc1 (stereo unspecified)	7	3	3	5	21689*
COC(=O)CSC(C(=O)Nc1ccc(C)c(C)c1)c1ccccc1 (stereo unspecified)	-1	-1	0	0	22778*
Cc1c(C(=O)N2CCN(S(=O)(=O)c3ccccc3)CC2)oc2ccccc12	-7	-2	-9	-4	7117
COc1ccccc1/C(C)=N/Oc1cc(N)cc([N+](=O)[O-])c1	-9	-4	-10	1	3859
Cc1cccnc1C(NC(=O)C1CCN(Cc2ccc(Oc3ccccc3)cc2)CC1)c1ccccc1 (stereo unspecified)	x	0	-5	0	4269
CN1C(=O)/C(=C/c2ccc(OCc3cccc(F)c3)cc2)NC1=S	3	1	19	-1	3701
CC1CCN(S(=O)(=O)c2ccc3c(c2)CCN3C(=O)CCC(=O)O)CC1	3	-2	9	6	21818*
CN(C)CCOc1nc(-c2ccccc2)nc2c1oc1ccccc12	3	5	7	1	3195
CCS(=O)(=O)N1CCC(NC(=O)C(Cc2cccc(OC)c2OC)NC(C)=O)CC1 (stereo unspecified)	-4	1	18	1	3583
CCOc1ccc(OCC)c(NC(=O)CN2CCC(NC(=O)c3cccc(F)c3)CC2)c1	4	-2	-4	0	20291*
COc1cccc(-c2nc(CS(=O)(=O)CC(=O)NCCCOC(C)C)c(C)o2)c1	5	-4	1	u	21662*
CCc1cccc(C)c1NC(=O)c1cccnc1	12	31*	u	5	3027
Brc1ccccc1OCCCN1CCOCC1	5	-7	0	1	23079*
Cc1ccccc1C(=O)N/N=C/c1ccncc1	-7	-2	-1	u	19987*
CCOC(=O)C1CCCN(C(=O)CCc2nnc(-c3ccc(C(C)=O)s3)o2)C1 (stereo unspecified)	-1	-1	-1	-1	6129
CN1C(=O)C(Cl)(Cl)C(=O)c2ccccc21	10	-1	0	1	2683
COc1cccc2c1OCC/C2=N\NC(=O)COc1ccc(C)cc1	-5	0	-2	1	2126
SMILES	MazEF act	Anthrax LF inh2	BoNT F protease	BoNT-A LC inh2	Autofluor counter
C#CCSc1nc2sc3c(c2c(=O)n1C)CCC3	-20	2	8	-1	3179
COC(=O)n1c(=O)oc2cc(S(=O)(=O)N3CCOCC3)ccc21	1	-8	12	4	20705*
COc1c2ccc(OCC/C(C)=C/C(=O)C=C(C)C)cc2nc2occc12	-6	1	9	0	4381
CCc1ccccc1NC(=O)CNC(=O)c1ccc(-n2cncn2)c([N+](=O)[O-])c1	1	-1	-7	2	6088
COc1ccc(-c2nnn(CC(=O)NCCc3c[nH]c4ccccc34)n2)cc1OC	-2	-2	-4	-2	21211*
COc1cccc(OC)c1C(=O)N1CCN(c2c(Cc3ccccc3)c(C)nc3ncnn23)CC1	3	-7	-15	-13	26771*
COc1ccc(CCNC(=O)c2cc(-c3cc(Cl)cc(Cl)c3)oc2C)cc1	-11	-7	4	2	21204*
COc1ccc(CCN2C(=O)CC(Sc3ncccc3C(=O)O)C2=O)cc1OC (stereo unspecified)	2	2	1	0	23415*
O=C(COC(=O)c1cnccn1)NC1CCCc2ccccc21 (stereo unspecified)	1	-2	0	-1	8540
Cc1cc(C(=O)CSc2nc3ccc(Cl)cc3[nH]2)c(C)n1C	3	-9	-4	-3	23487*
c1ccc(Cn2c(CNc3nc4ccccc4n3CCN3CCCCC3)nc3ccccc32)cc1	2	-2	1	0	3736

Bioassay records from PubChem BioAssay.
